The whole screen tested about 52,000 compounds, of which about 4,300 (8.3%) were called active. The entries come from a sample that favours actives as a whole. Unmarked numbers belong to inactive results. Cut-off read from the data, not from the text of the source: active = survival mostly below about 52% (no sharp cut-off); inactive = mostly above about 56%.
These molecules were tested on DeltatarO mutant (assay: growth inhibition of S. aureus wild type versus tarO mutant, primary screen, teichoic acid synthesis inhibitors, RN4220, OD600 (AID 463173)). Conditions: OD600, 18 h, stronger effect = lower value, screened at 18.75 µg/mL (by protocol).

Compound	survival
COc1ccc(C)cc1NC(=O)C(Cc1ccccc1)NS(=O)(=O)c1ccc(Br)s1 (stereo not drawn)	131%
Cc1nccn1S(=O)(=O)c1ccc(Cl)cc1Cl	67%
Cc1ccc(CNC(=O)C(C(C)C)N2Cc3ccccc3C2=O)cc1 (stereo not drawn)	73%
COc1ccc(Cl)cc1NC(=O)CCc1nc(-c2ccccc2F)no1	20% (active)
COc1cc(Cl)c(C)cc1NC(=O)Cn1ncc2c1-c1cc(C)ccc1OC2	58%
O=C(CN(c1cc(C(F)(F)F)ccc1Cl)S(=O)(=O)c1ccccc1)NCCc1ccccc1	66%
COc1ccc(NC(=O)C2=C(C)Nc3ncnn3C2c2cccn2C)cc1 (stereo not drawn)	89%
CCOC(=O)c1cnc(SC)nc1Nc1ccccc1	84%
CCn1c(=O)c2cc(C(=O)N(CC(C)C)CC(C)C)sc2c2ccccc21	-4% (active)
O=C(Nc1ccc2nn(-c3ccccc3)nc2c1)c1ccccc1	97%
CSc1ccc(CCNC(=O)C2CCN(c3ncnc4c3nc3n4CCCCC3)CC2)cc1	79%
CCOC(=O)c1cccc(NC(=O)NCc2ccc3c(c2)CCN3C(=O)c2ccccc2)c1	116%
COc1ccc(-c2nc(SCC(=O)NCCc3ccc(OC)c(OC)c3)n[nH]2)cc1	88%
COc1ccccc1CNC(=O)C1CCN(c2nnc(C)c3c(C)n(-c4ccccc4)nc23)CC1	104%
CCOc1ccc(C2Nc3c(C)cccc3-c3cc(C)nn32)cc1 (stereo not drawn)	0% (active)
O=C(c1cccc(Cl)c1)N(Cc1ccco1)Cc1ccccc1Cl	32% (active)
COc1ccc(C(=O)c2oc3ccccc3c2NC(=O)c2cc(=O)c3ccc(C)cc3o2)cc1Cl	44% (active)
CCOc1ccc(CCNC(=O)Cn2nnc(-c3ccc(C(F)(F)F)cc3)n2)cc1OCC	82%
O=C1c2[nH]nc(-c3ccccc3O)c2C(c2cccc(OCc3ccccc3)c2)N1CCO (stereo not drawn)	67%
Nc1n[nH]c2c1C1(CCCC1)Cc1ccccc1-2	100%
CCOC(=O)C1=C(CN(CC)Cc2ccccc2)NC(=O)NC1c1ccc(OC)cc1 (stereo not drawn)	65%
CCc1ccc(NC(=O)C(=O)NCC(c2cccnc2)N2CCN(Cc3ccccc3)CC2)cc1 (stereo not drawn)	75%
CNC(=S)N(Cc1ccco1)Cc1cc2ccc(C)cc2[nH]c1=O	99%
Cc1c(C(=O)N(Cc2cccc(Cl)c2)Cc2ccco2)oc2ccccc12	40% (active)

Compound	survival
Cc1c(NC(=O)c2cc(-c3ccc(Cl)c(Cl)c3)on2)c(=O)n(-c2ccccc2)n1C	38% (active)
Cc1ccccc1C(=O)NCCc1sc(-c2ccc(Cl)cc2)nc1C	100%
C=CCNC(=S)N1CCC(C(=O)c2ccc(C)cc2)CC1	103%
Cc1ccc(-c2onc(C)c2C)cc1S(=O)(=O)NCc1ccc(N(C)C)cc1	-2% (active)
CC(C)C(c1nnnn1Cc1ccccc1)N1CCN(c2ccccc2)CC1 (stereo not drawn)	87%
CS(=O)(=O)c1ncc(N(Cc2ccco2)Cc2ccco2)c(C(=O)Nc2ccccc2Br)n1	53%
CSc1cccc(NC(=O)Nc2ccccc2OCc2cc(=O)n3cc(C)ccc3n2)c1	102%
Cn1cc(C(=O)NCCc2ccccc2)c(=O)c2cc(S(=O)(=O)N3CCCCCC3)ccc21	68%
Cc1cc(=O)[nH]c2nnc(SCC(=O)Nc3ccc(OC(F)(F)F)cc3)n12	74%
Cc1cccc(OC(=O)c2cc(-c3ccc(C)c(C)c3)on2)c1	-2% (active)
CCOc1ccc(CCNC(=O)c2cnc3sc(N4CCC(C)CC4)nn3c2=O)cc1	84%
COc1ccc(CNC(=O)c2ccc(NC(=O)N3CCSc4ncccc43)cc2)c(OC)c1	81%
CCCSCCCNC(=O)CN1C(=O)COc2ccc(S(=O)(=O)N3CCC(C)CC3)cc21	90%
Cc1ccc(-c2nc3scc(CCNS(=O)(=O)c4ccc(Oc5ccccc5)cc4)n3n2)cc1	115%
Cc1ccccc1OCc1ccc(-c2nc(C#N)c(NCCCN(C)C)o2)o1	59%
COc1ccc(CNC(=O)c2ccc3c(c2)N(Cc2c(F)cccc2Cl)C(=O)CS3)cc1	124%
COCc1nc2ccccc2n1Cc1cccc(C)c1	79%
Cc1ccc(-c2nc(CS(=O)(=O)CC(=O)NC(C)CCc3ccccc3)c(C)o2)cc1 (stereo not drawn)	63%
Cc1oc(-c2cccc(Cl)c2)nc1CN1CCCC(C(=O)NCc2ccc(F)cc2)C1 (stereo not drawn)	52%
Cc1ccc2c(c1)N(C(=O)CCC(=O)Nc1ccccc1Cl)CC(C)O2 (stereo not drawn)	105%
CCc1cccc(NC(=O)CSc2ncc3c(n2)-c2ccccc2N(CC)S3(=O)=O)c1	101%
CC(=O)c1ccc(NC(=O)C2CCC(CNS(=O)(=O)c3ccc4c(c3)CCCC(=O)N4)CC2)cc1 (stereo not drawn)	73%
CCCNC(=O)Cn1c(=O)n(CC2CCC(C(=O)NC)CC2)c(=O)c2sccc21 (stereo not drawn)	87%
CCC(C)C(NC(=O)c1cc(C)oc1C)C(=O)O (stereo not drawn)	95%

Compound	survival
Cc1nc(-c2ccc(S(=O)(=O)Nc3ccc(OC(F)(F)F)cc3)cc2)co1	78%
O=C(N=Nc1c(O)[nH]c2ccccc12)C1CC1c1ccccc1 (stereo not drawn)	35% (active)
Cc1c(C(=O)N2CCCC2)oc2c1-c1nn(CC(=O)NCc3cccc(Br)c3)cc1CC2	75%
CN1CCN(CCNC(=O)c2cnn(-c3ccc(Cl)cc3)c2C2CCN(C(=O)OC(C)(C)C)CC2)CC1	69%
Cc1ccc(S(=O)(=O)C2(C(=O)Nc3ccc(Cl)c(C(F)(F)F)c3)CC2)cc1	26%
CC(=O)c1ccc(NC(=O)c2nc(-c3ccccc3)n(-c3ccccc3Cl)n2)cc1	64%
COCCN(CCOC)C(=O)c1cc2c(=O)n3ccccc3nc2n1C	51%
COc1ccc(CCNC(=O)c2cc3c(-c4ccccc4F)nn(C)c3s2)c(OC)c1	85%
Cc1cc(CN2CCN(c3ccc(F)cc3)CC2)cs1	69%
CCOc1ccc(NC(=O)c2sc3ccccc3c2Cl)cc1	68%
Cc1cc(C)cc(NC(=O)N2CCC(N3CCN(Cc4ccccc4)C(=O)C3=O)CC2)c1	77%
Cc1ccc(-c2n[nH]c3c2C(c2cccs2)N(c2ccc(Cl)cc2)C3=O)cc1 (stereo not drawn)	62%
O=C(CCn1cccn1)Nc1ccc(Br)cc1F	93%
CCN(c1cc(C)cc(C)c1)S(=O)(=O)c1nnc(NC(=O)c2cccs2)s1	25% (active)
COc1cc(C(CC(=O)Nc2ccc(C)c(F)c2)N2Cc3ccccc3C2=O)cc(OC)c1OC (stereo not drawn)	93%
CN(Cc1ccccc1)C1CCNCC1	90%
COc1ccccc1NC(=O)C1=C(C)Nc2nc3ccccc3n2C1c1ccccc1Cl (stereo not drawn)	62%
CC(=O)c1cc2c(cc1N/C(=N/S(=O)(=O)c1ccc(C)cc1)c1ccc(F)cc1)OCO2	83%
Cc1ccc(C(C)C)c(OCC(O)CN2CCN(c3ccccc3F)CC2)c1 (stereo not drawn)	-5% (active)
CCCNC(=O)CSc1nc2nc(C)c(Cc3ccccc3Cl)c(C)n2n1	60%
CCOc1ccccc1CNC(=O)c1ccc(NC(=O)N2CCSc3ncccc32)cc1	79%
CCOc1ccccc1C(=O)Nc1cccc2ccc(C)nc12	68%
CC(C)(C)C1CCc2nc(NC(=O)c3cccc(Cl)c3)sc2C1 (stereo not drawn)	3% (active)
COc1ccccc1NC(=O)CSc1nc(-c2ccc(C)cc2)nc2c1Cc1c(CO)cnc(C)c1O2	49% (active)

Compound	survival
CC(=O)NC1=NN(C(C)=O)C2(S1)C(=O)Nc1ccccc12 (stereo not drawn)	90%
COc1ccc(-c2nc(SCC(=O)N3CCN(c4ccc(F)cc4)CC3)n[nH]2)cc1	88%
Cc1cccc(-c2noc(CN(C(=O)COc3ccc(C(C)C)cc3)C(C)C)n2)c1	11% (active)
Cc1cc(Br)ccc1NC(=O)C1CCN(S(=O)(=O)c2cccc3nsnc23)CC1	115%
CCc1ccc(NC(=O)Cn2c(=O)n(CCCCC(=O)NCCc3ccccc3)c(=O)c3ccccc32)cc1	84%
Cc1noc(Cn2c(=O)c3cc4c(cc3n(CC(=O)Nc3cccc(Cl)c3)c2=O)OCO4)n1	122%
COc1cccc(-c2cc(C(=O)NCCc3ccc(OC)c(OC)c3)no2)c1	173%
Cc1ccc(N2C(=O)c3n[nH]c(C)c3C2c2ccc(Cl)cc2)cc1 (stereo not drawn)	6% (active)
COC(=O)C1(C)NC(c2ccc(OC)cc2)C2C(=O)N(c3ccccc3)C(=O)C21 (stereo not drawn)	80%
CCSc1ncc(Cl)c(C(=O)Nc2nc3ccc(OC)cc3s2)n1	83%
CCN(c1ccccc1)S(=O)(=O)c1cc(C(=O)Nc2ccc(Br)cc2)ccc1F	6% (active)
CCCCCn1c(NCc2ccc(OC)cc2)nc2ccccc21	33% (active)
COc1ccc(NC(=O)CSC2=Nc3ccccc3C3=NC(CC(=O)NCc4ccc(F)cc4)C(=O)N23)cc1 (stereo not drawn)	55%
CCCNC(=O)Cn1ncc2c3ccccc3n(CCC)c2c1=O	128%
CCN1CCCC1CNC(=O)Nc1c[nH]c2ccc(C)cc2c1=O (stereo not drawn)	102%
CCOC(=O)CSc1nc2cc(OC)c(OC)cc2c2nc(-c3ccccc3)nn12	59%
CCc1ccc(NC(=O)CSc2ncc(S(=O)(=O)c3cc(C)ccc3C)c(=O)[nH]2)cc1	59%
O=c1c(NCCc2ccc(Cl)cc2)nccn1-c1ccccc1	55%
Cc1ccc2occ(CC(=O)N(Cc3ccc(N(C)C)cc3)C3CCS(=O)(=O)C3)c2c1 (stereo not drawn)	74%
O=S(=O)(c1ccccc1)c1nnn2c1nc(NCc1cccs1)c1sccc12	87%
Cc1ccc(NC(=O)c2cc3nc(-c4ccccc4)cc(-c4ccccc4)n3n2)cc1	60%
